Assay results taken from PubChem BioAssay (EPA / NIEHS).
Records with an inconclusive call do not appear. Active and inactive are the calls of the source. The calls were made as follows, unless noted: active = hit-call score of the fitted dose curve at least 0.9, where 1 is the maximum; inconclusive = response in the unintended direction; inactive = score below 0.9.

How the values were obtained:
[1] = read-out: Transforming Growth Factor (TGFA), TGFA (gene 7039); assay: LTEA_HepaRG_TGFA: Life Technologies and Expression Analysis (LTEA) Assay for Transforming Growth Factor (TGFA) using HepaRG (AID 2283532; active = hit-call score of the fitted dose curve at least 0.9, where 1 is the maximum; inactive = score below 0.9); settings: mRNA level, 48 h; actives raise or lower the signal
In short: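 Gene expression of TGFA was quantified by qRT-PCR after human HepaRG cells were treated for 48 h with test chemicals (eight concentrations, highest 100 uM, 0.5% DMSO). Activity in either direction was fitted relative to DMSO.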

[2] = read-out: Transforming Growth Factor (TGFB1), TGFB1 (gene 7040); assay: LTEA_HepaRG_TGFB1: Life Technologies and Expression Analysis (LTEA) Assay for Transforming Growth Factor (TGFB1) Transporter using HepaRG (AID 2283533; active = hit-call score of the fitted dose curve at least 0.9, where 1 is the maximum; inactive = score below 0.9); settings: mRNA level, 48 h; actives raise or lower the signal
In short: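 Differentiated HepaRG cells exposed 48 hr in serum-free induction medium to eight half-log concentrations up to 100 uM (0.5% DMSO), duplicate; TGFB1 mRNA by TaqMan qRT-PCR normalised to ACTB, GAPDH, POLR2A; bidirectional fit against DMSO.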

[3] = read-out: TIMP1, TIMP1 (gene 7076); assay: LTEA_HepaRG_TIMP1: Life Technologies and Expression Analysis (LTEA) Assay for TIMP1 using HepaRG (AID 2283534; active = hit-call score of the fitted dose curve at least 0.9, where 1 is the maximum; inactive = score below 0.9;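 also: TaqMan qRT-PCR signal normalized to ACTB GAPDH and POLR2A housekeeping genes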); settings: mRNA level, 48 h; actives raise or lower the signal
In short: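 Differentiated HepaRG cells exposed 48 h in serum-free induction medium, duplicates, eight half-log concentrations from 100 uM in 0.5% DMSO. TIMP1 mRNA by qRT-PCR normalized to ACTB, GAPDH, POLR2A; bidirectional fitting against DMSO.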

[4] = read-out: Tumor necrosis factor receptor 1 (TNFRSF1A), TNFRSF1A (gene 7132); assay: LTEA_HepaRG_TNFRSF1A: Life Technologies and Expression Analysis (LTEA) Assay for Tumor necrosis factor receptor 1 (TNFRSF1A) using HepaRG (AID 2283535; active = hit-call score of the fitted dose curve at least 0.9, where 1 is the maximum; inactive = score below 0.9); settings: mRNA level, 48 h; actives raise or lower the signal
In short: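 Differentiated HepaRG cells in serum-free induction medium, exposed 48 h in duplicate to 8 half-log concentrations up to 100 uM in 0.5% DMSO. TNFRSF1A mRNA by Fluidigm TaqMan qRT-PCR, normalized to ACTB, GAPDH, POLR2A; bidirectional fit.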

[5] = read-out: Thyroid Hormone Responsive (THRSP), THRSP (gene 7069); assay: LTEA_HepaRG_THRSP: Life Technologies and Expression Analysis (LTEA) Assay for Thyroid Hormone Responsive (THRSP) using HepaRG (AID 2283536; active = hit-call score of the fitted dose curve at least 0.9, where 1 is the maximum; inactive = score below 0.9); settings: mRNA level, 48 h; actives raise or lower the signal
In short: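 Cell model: human HepaRG, approx. 100,000 cells/well, 0.5% DMSO vehicle. Exposure lasts 48 h; phenobarbital 1 mM serves as induction positive control. Gene expression is measured by qRT-PCR against three endogenous control genes.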

[6] = read-out: Cellular tumor antigen p53 (Homo sapiens) (UniProt P04637); assay: LTEA_HepaRG_TP53: Life Technologies and Expression Analysis (LTEA) Assay for Tumor Protein P53 (TP53) using HepaRG (AID 2283537; active = hit-call score of the fitted dose curve at least 0.9, where 1 is the maximum; inactive = score below 0.9); settings: mRNA level, 48 h; actives raise or lower the signal
In short: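 Gain or loss of TP53 mRNA signal is scored relative to 0.5% DMSO after 48 h chemical treatment of HepaRG liver cells, tested in duplicate at eight half-log concentrations up to 100 uM.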

[7] = read-out: UDP glucuronosyltransferase (UGT1A1), UGT1A1 (gene 54658); assay: LTEA_HepaRG_UGT1A1: Life Technologies and Expression Analysis (LTEA) Assay for UDP glucuronosyltransferase (UGT1A1) using HepaRG (AID 2283538; active = hit-call score of the fitted dose curve at least 0.9, where 1 is the maximum; inactive = score below 0.9); settings: mRNA level, 48 h; actives raise or lower the signal
In short: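 HepaRG, 48 h chemical exposure (top 100 uM, half-log 8-pt, 0.5% DMSO vehicle), duplicate wells; qRT-PCR (TaqMan, Fluidigm array) for UGT1A1 mRNA, housekeeping-normalized; bidirectional curve fit vs DMSO baseline.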

[8] = read-out: UDP glucuronosyltransferase (UGT1A6), UGT1A6 (gene 54578); assay: LTEA_HepaRG_UGT1A6: Life Technologies and Expression Analysis (LTEA) Assay for UDP glucuronosyltransferase (UGT1A6) using HepaRG (AID 2283539; active = hit-call score of the fitted dose curve at least 0.9, where 1 is the maximum; inactive = score below 0.9); settings: mRNA level, 48 h; actives raise or lower the signal
In short: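 Differentiated HepaRG cells, ~100,000/well, were exposed for 48 h in serum-free induction medium with 0.5% DMSO to 8-point half-log series topping at 100 uM, in duplicate. mRNA measured by Fluidigm TaqMan qRT-PCR, normalized to ACTB, GAPDH and POLR2A.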

[9] = read-out: X-box binding protein 1 (XBP1), XBP1 (gene 7494); assay: LTEA_HepaRG_XBP1: Life Technologies and Expression Analysis (LTEA) Assay for X-box binding protein 1 (XBP1) using HepaRG (AID 2283540; active = hit-call score of the fitted dose curve at least 0.9, where 1 is the maximum; inactive = score below 0.9); settings: mRNA level, 48 h; actives raise or lower the signal
In short: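 Differentiated human HepaRG cells in serum-free induction medium exposed 48 h in duplicate to eight half-log concentrations up to 100 uM in 0.5% DMSO. XBP1 mRNA measured by Fluidigm TaqMan qRT-PCR, normalized to ACTB, GAPDH, POLR2A; bidirectional fitting against DMSO.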

[10] = LTEA_HepaRG_LDH_cytotoxicity: Cytotoxicity Assessment in the Life Technologies and Expression Analysis (LTEA) Assay (AID 2283563)
In short: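 Differentiated HepaRG cells in serum-free induction medium, exposed 48 h in duplicate to 8 half-log concentrations up to 100 uM in 0.5% DMSO. Cytotoxicity from LDH measured in spent medium, fit relative to DMSO.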

[11] = Tanguay_ZF_120hpf_MORT_legacy: (Legacy) Oregon State University Tanguay Lab 120 Hour Post-fertilization zebrafish Assay for Mortality (AID 2283633)
In short: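 Dechorionated Tropical 5D wild-type zebrafish embryos, one per well from 6 hpf, static exposure in 0.64% DMSO at 28C until 120 hpf. Mortality scored as binary by brightfield microscopy at 24 and 120 hpf.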

[12] = Tanguay_ZF_120hpf_YSE_legacy: (Legacy) Oregon State University Tanguay Lab 120 Hour Post-fertilization zebrafish Assay for Yolk Sac Edema (AID 2283634)
In short: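 Dechorionated Tropical 5D wild-type zebrafish embryos were exposed statically, one per well, from 6 to 120 hpf at 28C in 0.64% DMSO. Yolk sac edema was scored present/absent by brightfield at 120 hpf, and dead embryos were excluded.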

[13] = Tanguay_ZF_120hpf_AXIS_legacy: (Legacy) Oregon State University Tanguay Lab 120 Hour Post-fertilization zebrafish Assay for Body Axis Malformation (AID 2283635)
In short: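 Dechorionated wild-type Tropical 5D zebrafish embryos, one per well, statically exposed from 6 hpf to 120 hpf at 28C in 0.64% DMSO final. Body axis malformation scored present/absent by brightfield microscopy at 120 hpf; dead embryos excluded.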

[14] = Tanguay_ZF_120hpf_EYE_legacy: (Legacy) Oregon State University Tanguay Lab 120 Hour Post-fertilization zebrafish Assay for Eye Malformation (AID 2283636);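 also: binary presence or absence of eye malformation scored by brightfield in 120 hpf larvae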
In short: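 Static waterborne exposure of dechorionated zebrafish embryos (strain Tropical 5D), 6 to 120 hpf, sealed plates at 28C, 0.64% DMSO vehicle. Eye malformation is scored as a binary endpoint, with gain of signal analysed relative to DMSO.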

[15] = Tanguay_ZF_120hpf_SNOU_legacy: (Legacy) Oregon State University Tanguay Lab 120 Hour Post-fertilization zebrafish Assay for Snout Malformation (AID 2283637)
In short: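 Dechorionated zebrafish, individually housed from 6 hpf in covered, sealed wells at 28C with 0.64% DMSO vehicle, were examined at 120 hpf for snout malformation. Responses were binary and analysed positive-direction relative to DMSO.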

[16] = Tanguay_ZF_120hpf_JAW_legacy: (Legacy) Oregon State University Tanguay Lab 120 Hour Post-fertilization zebrafish Assay for Jaw Malformation (AID 2283638)
In short: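 Dechorionated Tropical 5D wild-type zebrafish embryos, one per well, exposed statically from 6 hpf to 120 hpf at 28C in 0.64% DMSO. Jaw malformation was scored by brightfield microscopy as present or absent. It was not scored in dead embryos.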

[17] = Tanguay_ZF_120hpf_OTIC_legacy: (Legacy) Oregon State University Tanguay Lab 120 Hour Post-fertilization zebrafish Assay for Otic Vesicle Malformation (AID 2283639)
In short: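 Brightfield scoring at 120 hpf, binary present/absent; DMSO negative control, 5uM trimethyltin chloride positive control. Static exposure at 28C, final DMSO 0.64% (vol/vol). Dead embryos not scored for malformation.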

[18] = Tanguay_ZF_120hpf_PE_legacy: (Legacy) Oregon State University Tanguay Lab 120 Hour Post-fertilization zebrafish Assay for Pericardial Edema (AID 2283640)
In short: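 Tropical 5D wild-type zebrafish embryos were statically exposed until 120 hpf at 28C, with 0.64% DMSO final. Pericardial edema was scored by brightfield as present or absent; endpoints were not scored in dead embryos.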

[19] = Tanguay_ZF_120hpf_BRAI_legacy: (Legacy) Oregon State University Tanguay Lab 120 Hour Post-fertilization zebrafish Assay for Brain Malformation (AID 2283641)
In short: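 Tropical 5D wild-type zebrafish embryos exposed statically until 120 hpf at 28C, 0.64% DMSO final, sealed and dark. Brain malformation scored present/absent by brightfield at 120 hpf; dead embryos excluded. Trimethyltin chloride 5uM positive control.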

[20] = Tanguay_ZF_120hpf_SOMI_legacy: (Legacy) Oregon State University Tanguay Lab 120 Hour Post-fertilization zebrafish Assay for Somite Malformation (AID 2283647)
In short: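 Dechorionated Tropical 5D wild-type zebrafish embryos, one per well from 6 hpf, statically exposed at 28C to 120 hpf in 0.64% DMSO; somite malformation scored present/absent by brightfield; trimethyltin 5 uM positive control; dead embryos not scored.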

Measured: outcome

Sequence of Cellular tumor antigen p53 (Homo sapiens) (P04637 whole entry, looked up): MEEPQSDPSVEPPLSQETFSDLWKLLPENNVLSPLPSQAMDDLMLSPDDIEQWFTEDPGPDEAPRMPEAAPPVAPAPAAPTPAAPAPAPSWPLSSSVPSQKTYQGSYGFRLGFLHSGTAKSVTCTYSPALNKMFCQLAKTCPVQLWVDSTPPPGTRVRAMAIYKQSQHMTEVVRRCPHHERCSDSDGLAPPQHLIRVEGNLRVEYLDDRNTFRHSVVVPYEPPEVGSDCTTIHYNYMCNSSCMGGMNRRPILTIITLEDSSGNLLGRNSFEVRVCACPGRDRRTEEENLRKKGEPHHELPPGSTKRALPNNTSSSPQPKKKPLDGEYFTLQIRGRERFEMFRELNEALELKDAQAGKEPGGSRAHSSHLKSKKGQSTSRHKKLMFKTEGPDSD

O=C(CCl)c1ccccc1
inactive: all assays above

O=[N+]([O-])c1ccc(Cl)cc1
inactive: all assays above
